Among all 5,500 compounds or so, about 2,000 (36%) were called active. Another 18% or so got no clear call; they are omitted. Rule as the data show it: active = normalized growth mostly below about 0.91 (no sharp cut-off); inconclusive = no clear call, values can overlap the other calls; inactive = mostly above about 0.92. The list shows a part of the results.
Assay: chemical genetic growth profiling, strain panel (AID 1159580);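 also: tested at 20 µM; growth read once vehicle control cultures reached saturation at 30 °C; 1 = growth at the plate median or of vehicle wells; lower values mean less growth of the strain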
Settings: growth OD
[1] = S. cerevisiae deletion strains, locus YDL101C, strain DUN1, stronger effect = lower value
[2] = S. cerevisiae deletion strains, locus YHR030C, strain SLT2, stronger effect = lower value
[3] = S. cerevisiae deletion strains, locus YJL095W, strain BCK1, stronger effect = lower value
[4] = S. cerevisiae deletion strains, locus YOR061W, strain CKA2, stronger effect = lower value

Measured: normalized growth

CS(=O)(=O)c1sc(C(=O)Sc2ccc(Cl)cc2)c2c1C=CCC2
active: S. cerevisiae deletion strains, locus YAR019C, strain CDC15, stronger effect = lower value 0.857 | S. cerevisiae deletion strains, locus YBL105C, strain PKC1, stronger effect = lower value 0.868 | S. cerevisiae deletion strains, locus YBR135W, strain CKS1, stronger effect = lower value 0.855 | S. cerevisiae deletion strains, locus YBR136W, strain MEC1, stronger effect = lower value 0.867 | S. cerevisiae deletion strains, locus YBR160W, strain CDC28, stronger effect = lower value 0.873 | S. cerevisiae deletion strains, locus YDL017W, strain CDC7, stronger effect = lower value 0.881 | S. cerevisiae deletion strains, locus YDL028C, strain MPS1, stronger effect = lower value 0.88 | S. cerevisiae deletion strains, locus YDL108W, strain KIN28, stronger effect = lower value 0.866 | S. cerevisiae deletion strains, locus YDL132W, strain cdc53, stronger effect = lower value 0.848 | S. cerevisiae deletion strains, locus YDL214C, strain PRR2, stronger effect = lower value 0.42 | S. cerevisiae deletion strains, locus YDR052C, strain DBF4, stronger effect = lower value 0.903 | S. cerevisiae deletion strains, locus YDR054C, strain cdc34, stronger effect = lower value 0.771 | S. cerevisiae deletion strains, locus YDR226W, strain ADK1, stronger effect = lower value 0.869 | S. cerevisiae deletion strains, locus YDR477W, strain SNF1, stronger effect = lower value 0.339 | S. cerevisiae deletion strains, locus YER123W, strain YCK3, stronger effect = lower value 0.368 | S. cerevisiae deletion strains, locus YER133W, strain GLC7, stronger effect = lower value 0.416 | S. cerevisiae deletion strains, locus YFL009W, strain cdc4, stronger effect = lower value 0.857 | S. cerevisiae deletion strains, locus YFL029C, strain CAK1, stronger effect = lower value 0.853 | S. cerevisiae deletion strains, locus YFR003C, strain YPI1, stronger effect = lower value 0.881 | S. cerevisiae deletion strains, locus YFR019W, strain FAB1, stronger effect = lower value 0.327 | S. cerevisiae deletion strains, locus YFR028C, strain CDC14, stronger effect = lower value 0.871 | S. cerevisiae deletion strains, locus YGR040W, strain KSS1, stronger effect = lower value 0.437 | S. cerevisiae deletion strains, locus YGR052W, strain FMP48, stronger effect = lower value 0.492 | S. cerevisiae deletion strains, locus YGR092W, strain DBF2, stronger effect = lower value 0.174 | [2] 0.374 | S. cerevisiae deletion strains, locus YHR079C, strain IRE1, stronger effect = lower value 0.349 | S. cerevisiae deletion strains, locus YHR082C, strain KSP1, stronger effect = lower value 0.511 | S. cerevisiae deletion strains, locus YHR205W, strain SCH9, stronger effect = lower value 0.206 | S. cerevisiae deletion strains, locus YIL147C, strain SLN1, stronger effect = lower value 0.886 | [3] 0.369 | S. cerevisiae deletion strains, locus YJL157C, strain FAR1, stronger effect = lower value 0.358 | S. cerevisiae deletion strains, locus YJR016C, strain ILV3, stronger effect = lower value 0.862 | S. cerevisiae deletion strains, locus YJR066W, strain TOR1 (second series), stronger effect = lower value 0.103 | S. cerevisiae deletion strains, locus YJR066W, strain TOR1, stronger effect = lower value 0.353 | S. cerevisiae deletion strains, locus YKL048C, strain ELM1, stronger effect = lower value 0.532 | S. cerevisiae deletion strains, locus YKL067W, strain YNK1, stronger effect = lower value 0.428 | S. cerevisiae deletion strains, locus YKL101W, strain HSL1, stronger effect = lower value 0.371 | S. cerevisiae deletion strains, locus YKL193C, strain SDS22, stronger effect = lower value 0.845 | S. cerevisiae deletion strains, locus YKL203C, strain TOR2, stronger effect = lower value 0.379 | S. cerevisiae deletion strains, locus YLR113W, strain HOG1, stronger effect = lower value 0.3 | S. cerevisiae deletion strains, locus YLR133W, strain CKI1, stronger effect = lower value 0.423 | S. cerevisiae deletion strains, locus YLR403W, strain SFP1, stronger effect = lower value 0.217 | S. cerevisiae deletion strains, locus YML070W, strain DAK1, stronger effect = lower value 0.397 | S. cerevisiae deletion strains, locus YMR001C, strain CDC5, stronger effect = lower value 0.836 | S. cerevisiae deletion strains, locus YMR205C, strain PFK2 (second series), stronger effect = lower value 0.458 | S. cerevisiae deletion strains, locus YMR277W, strain FCP1, stronger effect = lower value 0.838 | S. cerevisiae deletion strains, locus YNL006W, strain LST8, stronger effect = lower value 0.873 | S. cerevisiae deletion strains, locus YNL020C, strain ARK1, stronger effect = lower value 0.39 | S. cerevisiae deletion strains, locus YNL161W, strain CBK1, stronger effect = lower value 0.862 | S. cerevisiae deletion strains, locus YNL183C, strain NPR1, stronger effect = lower value 0.418 | S. cerevisiae deletion strains, locus YNL207W, strain RIO2, stronger effect = lower value 0.842 | S. cerevisiae deletion strains, locus YNL222W, strain SSU72, stronger effect = lower value 0.856 | S. cerevisiae deletion strains, locus YNL307C, strain MCK1 (second series), stronger effect = lower value 0.221 | S. cerevisiae deletion strains, locus YOL078W, strain AVO1, stronger effect = lower value 0.839 | S. cerevisiae deletion strains, locus YOL136C, strain PFK27, stronger effect = lower value 0.375 | [4] 0.256 | S. cerevisiae deletion strains, locus YOR119C, strain RIO1, stronger effect = lower value 0.527 | S. cerevisiae deletion strains, locus YOR231W, strain MKK1, stronger effect = lower value 0.353 | S. cerevisiae deletion strains, locus YOR329C, strain SCD5, stronger effect = lower value 0.876 | S. cerevisiae deletion strains, locus YPL031C, strain PHO85, stronger effect = lower value 0.308 | S. cerevisiae deletion strains, locus YPL153C, strain RAD53, stronger effect = lower value 0.279 | S. cerevisiae deletion strains, locus YPL204W, strain HRR25, stronger effect = lower value 0.286 | S. cerevisiae deletion strains, locus YPL209C, strain IPL1, stronger effect = lower value 0.854 | S. cerevisiae deletion strains, locus YPL256C, strain CLN2, stronger effect = lower value 0.521 | S. cerevisiae deletion strains, locus YPR025C, strain CCL1, stronger effect = lower value 0.863 | S. cerevisiae deletion strains, strain TSCII, stronger effect = lower value 0.841
inactive: [1] 0.92 | S. cerevisiae deletion strains, locus YJL128C, strain PBS2, stronger effect = lower value 0.894 | S. cerevisiae deletion strains, locus YPR106W, strain ISR1, stronger effect = lower value 0.928 | S. cerevisiae deletion strains, locus YPR111W, strain DBF20, stronger effect = lower value 0.929 | S. cerevisiae deletion strains, strain NNK1, stronger effect = lower value 0.907

CCCCSP(=O)(SCCCC)SCCCC
inactive: S. cerevisiae deletion strains, locus YAL013W, strain DEP1, stronger effect = lower value 1.01 | S. cerevisiae deletion strains, locus YBR021W, strain FUR4, stronger effect = lower value 1 | S. cerevisiae deletion strains, locus YBR229C, strain ROT2, stronger effect = lower value 1.01 | S. cerevisiae deletion strains, locus YCL029C, strain bik1, stronger effect = lower value 1.01 | S. cerevisiae deletion strains, locus YDL035C, strain GPR1, stronger effect = lower value 1.01 | S. cerevisiae deletion strains, locus YDL074C, strain BRE1, stronger effect = lower value 1.04 | [1] 1.02 | S. cerevisiae deletion strains, locus YDL134C, strain PPH21, stronger effect = lower value 1.01 | S. cerevisiae deletion strains, locus YDL185W, strain tfp1, stronger effect = lower value 1.01 | S. cerevisiae deletion strains, locus YDL192W, strain arf1, stronger effect = lower value 1.01 | S. cerevisiae deletion strains, locus YDR101C, strain arx1, stronger effect = lower value 1.01 | S. cerevisiae deletion strains, locus YDR150W, strain NUM1, stronger effect = lower value 1.01 | S. cerevisiae deletion strains, locus YDR162C, strain NBP2, stronger effect = lower value 1.02 | S. cerevisiae deletion strains, locus YDR318W, strain mcm21, stronger effect = lower value 1.01 | S. cerevisiae deletion strains, locus YDR388W, stronger effect = lower value 1.01 | S. cerevisiae deletion strains, locus YDR502C, strain sam2, stronger effect = lower value 1.01 | S. cerevisiae deletion strains, locus YEL061C, strain CIN8, stronger effect = lower value 1.01 | S. cerevisiae deletion strains, locus YER110C, stronger effect = lower value 1.01 | S. cerevisiae deletion strains, locus YER155C, strain BEM2, stronger effect = lower value 1.01 | S. cerevisiae deletion strains, locus YER167W, strain BCK2, stronger effect = lower value 1.02 | S. cerevisiae deletion strains, locus YGL078C, strain dbp3, stronger effect = lower value 1.01 | S. cerevisiae deletion strains, locus YGL086W, strain mad1, stronger effect = lower value 1 | S. cerevisiae deletion strains, locus YGL248W, strain PDE1, stronger effect = lower value 1.02 | S. cerevisiae deletion strains, locus YGR078C, strain PAC10, stronger effect = lower value 1.02 | S. cerevisiae deletion strains, locus YGR135W, strain pre9, stronger effect = lower value 1 | S. cerevisiae deletion strains, locus YGR229C, strain SMI1, stronger effect = lower value 1.04 | S. cerevisiae deletion strains, locus YGR252W, strain gcn5, stronger effect = lower value 0.984 | [2] 1.02 | S. cerevisiae deletion strains, locus YHR079C, strain IRE1 (second series), stronger effect = lower value 1.01 | S. cerevisiae deletion strains, locus YHR094C, strain hxt1, stronger effect = lower value 1 | S. cerevisiae deletion strains, locus YHR129C, strain ARP1, stronger effect = lower value 1.02 | S. cerevisiae deletion strains, locus YHR200W, strain rpn10, stronger effect = lower value 1 | S. cerevisiae deletion strains, locus YIL066C, strain RNR3, stronger effect = lower value 1.02 | S. cerevisiae deletion strains, locus YIL073C, strain SPO22, stronger effect = lower value 1.06 | S. cerevisiae deletion strains, locus YIL125W, strain kgd1, stronger effect = lower value 1.01 | S. cerevisiae deletion strains, locus YIR030C, strain dcg1, stronger effect = lower value 0.996 | [3] 1.05 | S. cerevisiae deletion strains, locus YJL134W, strain LCB3, stronger effect = lower value 1.02 | S. cerevisiae deletion strains, locus YJL168C, strain set2, stronger effect = lower value 1.01 | S. cerevisiae deletion strains, locus YJL187C, strain SWE1 (second series), stronger effect = lower value 1.01 | S. cerevisiae deletion strains, locus YJR043C, strain POL32, stronger effect = lower value 1.01 | S. cerevisiae deletion strains, locus YJR075W, strain HOC1, stronger effect = lower value 1.02 | S. cerevisiae deletion strains, locus YKL009W, strain mrt4, stronger effect = lower value 0.961 | S. cerevisiae deletion strains, locus YKL068W, stronger effect = lower value 1.01 | S. cerevisiae deletion strains, locus YKL085W, strain MDH1 (second series), stronger effect = lower value 1.01 | S. cerevisiae deletion strains, locus YKL085W, strain MDH1, stronger effect = lower value 1.01 | S. cerevisiae deletion strains, locus YKL190W, strain CNB1, stronger effect = lower value 1.02 | S. cerevisiae deletion strains, locus YKR001C, strain vps1, stronger effect = lower value 1.01 | S. cerevisiae deletion strains, locus YLR039C, strain RIC1, stronger effect = lower value 1.05 | S. cerevisiae deletion strains, locus YLR058C, strain SHM2, stronger effect = lower value 1.01 | S. cerevisiae deletion strains, locus YLR102C, strain apc9, stronger effect = lower value 0.995 | S. cerevisiae deletion strains, locus YLR262C, strain YPT6, stronger effect = lower value 1.04 | S. cerevisiae deletion strains, locus YLR268W, strain sec22, stronger effect = lower value 1.01 | S. cerevisiae deletion strains, locus YLR330W, strain CHS5, stronger effect = lower value 1.01 | S. cerevisiae deletion strains, locus YLR342W, strain FKS1 (second series), stronger effect = lower value 1.04 | S. cerevisiae deletion strains, locus YLR371W, strain rom2, stronger effect = lower value 0.999 | S. cerevisiae deletion strains, locus YLR418C, strain cdc73, stronger effect = lower value 1.02 | S. cerevisiae deletion strains, locus YML016C, strain PPZ1, stronger effect = lower value 1.02 | S. cerevisiae deletion strains, locus YML032C, strain rad52, stronger effect = lower value 1.01 | S. cerevisiae deletion strains, locus YML124C, strain tub3, stronger effect = lower value 1.01 | S. cerevisiae deletion strains, locus YMR078C, strain ctf18, stronger effect = lower value 1.01 | S. cerevisiae deletion strains, locus YMR223W, strain ubp8, stronger effect = lower value 1 | S. cerevisiae deletion strains, locus YMR263W, strain SAP30, stronger effect = lower value 1.02 | S. cerevisiae deletion strains, locus YMR307W, strain GAS1, stronger effect = lower value 1.2 | S. cerevisiae deletion strains, locus YNL067W, strain RPL9B, stronger effect = lower value 1.01 | S. cerevisiae deletion strains, locus YNL128W, strain TEP1, stronger effect = lower value 1.01 | S. cerevisiae deletion strains, locus YNL153C, strain GIM3, stronger effect = lower value 1.01 | S. cerevisiae deletion strains, locus YNL233W, strain BNI4, stronger effect = lower value 1.01 | S. cerevisiae deletion strains, locus YNL250W, strain rad50, stronger effect = lower value 1.01 | S. cerevisiae deletion strains, locus YNL271C, strain bni1, stronger effect = lower value 0.998 | S. cerevisiae deletion strains, locus YNL298W, strain CLA4, stronger effect = lower value 1.02 | S. cerevisiae deletion strains, locus YNL307C, strain MCK1, stronger effect = lower value 0.992 | S. cerevisiae deletion strains, locus YNL322C, strain KRE1, stronger effect = lower value 1.01 | S. cerevisiae deletion strains, locus YNR052C, strain pop2, stronger effect = lower value 1.01 | S. cerevisiae deletion strains, locus YOL006C, strain TOP1, stronger effect = lower value 1.07 | S. cerevisiae deletion strains, locus YOL012C, strain htz1 0.841 | S. cerevisiae deletion strains, locus YOL147C, strain pex11, stronger effect = lower value 1.01 | [4] 1.01 | S. cerevisiae deletion strains, locus YOR069W, strain VPS5, stronger effect = lower value 1.02 | S. cerevisiae deletion strains, locus YOR136W, strain idh2, stronger effect = lower value 1 | S. cerevisiae deletion strains, locus YOR144C, strain elg1, stronger effect = lower value 1.02 | S. cerevisiae deletion strains, locus YOR184W, strain ser1, stronger effect = lower value 0.987 | S. cerevisiae deletion strains, locus YOR316C, strain cot1, stronger effect = lower value 1.01 | S. cerevisiae deletion strains, locus YPL055C, strain LGE1, stronger effect = lower value 1.03 | S. cerevisiae deletion strains, locus YPL241C, strain CIN2, stronger effect = lower value 1.02 | S. cerevisiae deletion strains, locus YPR119W, strain clb2, stronger effect = lower value 1.01 | S. cerevisiae deletion strains, locus YPR141C, strain kar3, stronger effect = lower value 1.02 | S. cerevisiae deletion strains, locus YPR163C, strain tif3, stronger effect = lower value 1.01 | S. cerevisiae deletion strains, locus YPR167C, strain met16, stronger effect = lower value 1 | S. cerevisiae deletion strains, strain wtn01, stronger effect = lower value 0.996 | S. cerevisiae strains, strain wild type, stronger effect = lower value 1.02

Reference: PubChem BioAssay AID1159580 (chemical genetic matrix, 2015)
